Data on 88 molecules can be found in PubChem BioAssay AID1259318 (Sanford-Burnham Center for Chemical Genomics, 2017).

Molecules are shown by their SMILES. In all, about 370,000 compounds went through this assay and about 3,000 (0.81%) were called active. This is one part of a sample in which actives are shown more often than they occur.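 How the source made its calls: active means activity above about 14% (limit read from the data; passing the limit was not always enough); inactive means the rest.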

Nuclear receptor subfamily 1 group D member 1 (Homo sapiens), sequence (P20393 whole entry, looked up): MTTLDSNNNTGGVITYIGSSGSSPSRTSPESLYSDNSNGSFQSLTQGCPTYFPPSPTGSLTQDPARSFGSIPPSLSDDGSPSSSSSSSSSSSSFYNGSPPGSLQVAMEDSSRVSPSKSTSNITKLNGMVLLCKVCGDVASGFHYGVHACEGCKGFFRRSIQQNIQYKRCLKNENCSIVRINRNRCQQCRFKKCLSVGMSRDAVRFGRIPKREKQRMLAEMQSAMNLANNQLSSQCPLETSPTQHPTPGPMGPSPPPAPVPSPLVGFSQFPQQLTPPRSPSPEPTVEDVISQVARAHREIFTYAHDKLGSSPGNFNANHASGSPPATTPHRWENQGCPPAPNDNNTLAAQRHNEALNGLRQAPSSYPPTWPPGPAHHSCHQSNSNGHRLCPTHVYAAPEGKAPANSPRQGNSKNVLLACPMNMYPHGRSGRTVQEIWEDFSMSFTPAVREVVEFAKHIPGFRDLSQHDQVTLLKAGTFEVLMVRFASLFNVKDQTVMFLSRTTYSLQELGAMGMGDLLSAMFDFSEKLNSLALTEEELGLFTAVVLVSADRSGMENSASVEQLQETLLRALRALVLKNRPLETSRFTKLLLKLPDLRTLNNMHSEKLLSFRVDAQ

The test has as its target Nuclear receptor subfamily 1 group D member 1 (Homo sapiens) (UniProt P20393). Put plainly: Rev-erbα–DNA interaction modulation – biochemical, FITC-DNA, fluorescence polarization, uHTS, primary screen (AID 1259318).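 Further: 0% = DMSO wells with 35 nM protein and 100% = DMSO wells with 750 nM protein.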 The settings on record: Rev-erbα–FITC-DNA binding, 90 min, at 10 µM, active compounds read high. For orientation: Polarisation of emitted light reports the rotation of a fluorescent probe.
Take `Cc1ccc(-c2nc3c(Cl)cc(C(F)(F)F)cn3c2Cc2cccc(Cl)c2)cc1`: the activity is -1.02% (inactive). To `O=C(Nn1cnc2ccccc2c1=O)c1ccc(F)cc1Cl` belongs -3.38% (inactive); to `COc1ccc(CC(=O)Nc2ccc(-c3nnc(-c4ccc(C)cc4)o3)cc2)cc1`, 26.4% (active). With `CCC1(C)OC(=O)N(C)C1=O` (stereo not drawn), the activity was -3.1% (inactive). For `CC(C)CCSc1ncnc2c1oc1nc3c(cc12)COC(C)(C)C3`, the activity was 0.04% (inactive). With `CCOC(=O)c1ccc(NC(=O)Cn2cnc3cc(C)c(C)cc32)cc1`, the activity was 1.51% (inactive). Under `CC(C)(C)CC(C)(C)NCC(O)COCCOc1ccc(Br)cc1` (stereo not drawn) stands -2.77% (inactive); under `CC(C)(C)c1ccc(/C=C2\SC(=O)N=C2N)cc1`, 0.2% (inactive); under `CCN(CC)c1ccc2cc(C(N)=O)/c(=N\NC(=O)c3ccncc3)oc2c1`, 35.1% (active). For `Cc1ccc(NS(=O)(=O)c2cc3c(cc2C)NC(=O)CO3)cc1`, the activity was 10.7% (inactive). Consider `Cc1nc(N2CCC(C)CC2)c2c(C)c(C(=O)Nc3cc(F)ccc3C)sc2n1`, for which the activity is 15.7% (inactive). Consider `CCOc1ccc2nc(Cl)c(C3CC(c4ccccc4)=NN3C(=O)c3cccs3)cc2c1` (stereo not drawn), for which the activity was 36% (active). Take `CCOC(=O)c1sc(=NC(=O)c2ccc(Br)cc2)n(C)c1C`: the activity was 51.4% (active).

With `CCC1CCC2(CC1)NC(=O)N(CC(=O)Nc1ccc(OC)cc1)C2=O` (stereo not drawn), the activity was -2.27% (inactive). On to `CCOc1ccc(NC(=O)CN(C)C(=O)CCSc2ccc(F)cc2)cc1OCC`, for which the activity is -6.91% (inactive). For the molecule `NC1=NC(c2ccc([N+](=O)[O-])cc2)N(c2ccc(F)cc2)C(N)=N1` (stereo not drawn), the activity is 5.54% (inactive). `O=C1CC2(CCCC2)Oc2ccc(Cl)cc21`: the activity is 1.88% (inactive). Consider `CCNC(=O)CC1C(=O)N(c2ccc(OC)cc2)C(=O)N1CCOC` (stereo not drawn), for which the activity is -2.32% (inactive). For the molecule `CCC(C(=O)NC1CCCC1)N(C(=O)c1snc(C(N)=O)c1N)c1ccc2c(c1)OCCO2` (stereo not drawn), the activity is 34.2% (active). As to `COc1ccc(-c2nc3n(c(=O)c2C#N)CCS3)c(OC)c1`, the activity was 0.62% (inactive). Under `Cc1cc2oc(=O)cc(-c3ccccc3)c2c(C)c1-c1ccc(OC(F)(F)F)cc1` stands -5.77% (inactive); under `Cn1c(=O)c2c(-c3cccc(Br)c3)c(C#N)c(N)nc2n(C)c1=O`, -4.07% (inactive); under `CC(=O)c1cc2c(cc1NC(=O)Cn1nc(-c3ccc(F)cc3)ccc1=O)OCO2`, 1.35% (inactive).

`COc1ccc(CNC(=O)CN2CCC(n3nnc4cc(F)ccc43)CC2)cc1`: the activity was 0.03% (inactive). `CC(=O)C1(C)N(O)C(C)(C)C(c2cccs2)=[N+]1[O-]` (stereo not drawn): the activity was -3.38% (inactive). Under `O=C(CN1C(=O)COc2ccccc21)Nc1ccc(F)cc1` stands -4.74% (inactive); under `COc1ccc(CCNC(=O)CSc2nc3c([nH]2)c(=O)n(C)c(=O)n3C)cc1`, -0.29% (inactive); under `COC(=O)c1ccc(N2CCOCC2)c(NC(=O)c2ccc(Br)o2)c1`, -3.88% (inactive). `Cc1cc(Br)cn2c(Cc3ccccc3C(F)(F)F)c(-c3ccc(C#N)cc3)nc12`: the activity is 16.1% (inactive). As to `O=C(CNC(=O)C12CC3CC(CC(C3)C1)C2)OCC(=O)N1CCCCC1`, the activity is -3.15% (inactive). With `COc1ccc(Cl)cc1NC(=O)C1CC(=O)N(c2ccc(F)cc2)C1` (stereo not drawn), the activity was -2.88% (inactive). For the molecule `CCCCOc1ccc(N(CC(=O)NC(C)C)C(=O)CCC(=O)Nc2ccccn2)cc1`, the activity was -9.8% (inactive).

With `CO/N=C(/C(=O)N[C@@H]1C(=O)N2C(C(=O)O)=C(CSc3nc(=O)c(O)nn3C)CS[C@H]12)c1csc(N)n1`, the activity was -8.75% (inactive). Regarding `COc1ccc2[nH]c(C(=O)Nc3ccccc3Cl)cc2c1`, the activity is 49.3% (active). For `CC1(C)Cc2nc3sc4c(SCC(=O)NC(c5ccccc5)c5ccccc5)ncnc4c3cc2CO1`, the activity was 199% (active). Regarding `CCOC(=O)C1=CN(Cc2ccc(Br)cc2)S(=O)(=O)N(C)C1C` (stereo not drawn), the activity was -0.38% (inactive).

For `CC(C)C[C@@H]1Cc2[nH][nH]c(=O)c2[C@H](CCc2ccccc2)O1`, the activity was -3.25% (inactive). Turning to `CN(C(=O)COC(=O)Cn1cnc2c1c(=O)n(C)c(=O)n2C)C1(C#N)CCCCC1`, the activity is 0.32% (inactive). Consider `O=C(Nc1cc(S(=O)(=O)N2CCOCC2)ccc1OCC(F)(F)F)c1ccc(N2CCCC2=O)cc1`, for which the activity is 3.86% (inactive). In the case of `CN1C(=O)c2ccc(C(=O)Nc3ccc(Br)cn3)cc2C1=O`, the activity is 73.7% (active).

Regarding `O=C(CN1CCC(NC(=O)NCc2ccccc2)CC1)Nc1ccc2c(c1)OCCO2`, the activity is -2.38% (inactive).

As for `CC(Sc1ccccc1F)C(=O)Nc1cccc(S(=O)(=O)N2CCOCC2)c1` (stereo not drawn), the activity was -3.07% (inactive). In the case of `CN1/C(=c2/s/c(=C3/C(=O)N(c4ccccc4)NC3=Nc3ccccc3)n(C)c2=O)C(C)(C)c2ccccc21`, the activity is 42.5% (active).

For the molecule `CCOC(=O)c1ccc(NC(=S)N2CCN(c3ccccn3)CC2)cc1`, the activity was 26.1% (active). Take `Cc1sc2ncn(CC(=O)NCCCC(=O)N3CCN(c4ccccc4F)CC3)c(=O)c2c1C`: the activity was -0.15% (inactive). As to `O=C(CSc1ccc2nnc(-c3ccccc3)n2n1)N1CCCc2ccccc21`, the activity was -1.89% (inactive). On to `N#Cc1ccc(OCCCN2CCC(C(O)(c3ccccc3)c3ccccc3)CC2)c(F)c1`, for which the activity was 2.99% (inactive). With `CC(=O)N1CCCN(C2=Nc3ccccc3Sc3ccccc32)CC1`, the activity was -0.32% (inactive). Regarding `CC(C(=O)N=Nc1c(O)n(C)c2ccc(Br)cc12)n1cnc2ccccc2c1=O` (stereo not drawn), the activity is 2.88% (inactive). In the case of `Cc1ccc(C)c2c1cc(C)c1nnc(SCC(=O)Nc3cccc(C(=O)O)c3)n12`, the activity is -2.26% (inactive). Turning to `Cn1sc(=O)c2cc(S(=O)(=O)NC3CC3)ccc21`, the activity was -1.88% (inactive). Turning to `CCCCNC(=O)CSc1nccn1Cc1ccccc1`, the activity is -5.53% (inactive).

For the molecule `COc1cc(OC)cc(-c2nc(=S)n3ccsc3n2)c1`, the activity was 14.2% (active). On to `O=C1Nc2ccccc2C1=NN=Cc1ccco1`, for which the activity was -0.74% (inactive). In the case of `COc1cc(OC)c2c(-c3cccc(-c4cccc(N)c4)c3)cc(=O)oc2c1`, the activity was -9.12% (inactive). As to `O=C(O[C@@H]1[C@H](Cc2ccccc2)NS(=O)(=O)[C@H]2C[C@@H]3C=C[C@]12O3)c1ccccc1Br`, the activity is 4.17% (inactive).

For `COc1ccc(C(=O)CSc2nccc(=O)[nH]2)cc1`, the activity is 2.06% (inactive). For `O=C1NS(=O)(=O)c2ccccc21`, the activity was 4.73% (inactive).

`CC(C)CCn1c(=O)c2c(nc3n2CCCN3Cc2ccccc2)n(C)c1=O`: the activity was -1.34% (inactive). To `CCCN1C(=O)C(NC(C)=O)c2cc(OC)ccc21` (stereo not drawn) belongs 1.76% (inactive); to `CCN(CC)c1ccc(NC(=O)CN2CCN(c3ccccn3)CC2)cc1`, -0.51% (inactive). On to `COC(=O)CSc1nc2c(c(C3CC=CCC3)c1C#N)CCC2` (stereo not drawn), for which the activity is 0.02% (inactive). As for `O=C(CCC(=O)c1cccs1)NC1CCCCCC1`, the activity was 3.87% (inactive). `COc1ccc(/C=C2\CC3(OC(C)=O)CCCN2C3)cc1` (stereo not drawn): the activity is 1.87% (inactive). In the case of `Cc1nc2nc(SCC(=O)c3ccccc3)[nH]c2cc1Br`, the activity was 34.1% (active).

With `COc1ccc(S(=O)(=O)N2CCCCC2)cc1NC(=O)COc1ccccc1`, the activity was 1.75% (inactive). Consider `CCOc1ccc2c(c1)cc(CN(C(=O)CC)C1CCCCC1)c1nnnn12`, for which the activity was -0.47% (inactive).

With `Cc1ccc(NS(=O)(=O)c2ccc3c(c2)NC(=O)CO3)cc1`, the activity is 1.74% (inactive).

As to `CCCNC(=O)Nc1ccc2c(c1)C(=O)N(C)[C@H]1CC[C@H](CC(=O)NCC3CCCCC3)O[C@@H]1CO2`, the activity is 119% (active).

As to `CN1C(=O)c2cccc3c(N)ccc(c23)C1=O`, the activity was 275% (active).

On to `Cc1cc(NC(=O)CSc2nc3cc(Cl)ccc3c(=O)n2Cc2ccco2)no1`, for which the activity was 20.1% (active). As for `c1ccc(CSc2ncnc3c2sc2nc(N4CCOCC4)c4c(c23)CCCC4)cc1`, the activity is 158% (active). As to `Cc1ccc(S(=O)(=O)NCC(=O)N2CCN(c3ccccn3)CC2)cc1`, the activity was -1.9% (inactive). Take `COC(=O)C12C=C3CC(c4ccccc4)=C3C(=O)N1Cc1[nH]c3ccccc3c1C2` (stereo not drawn): the activity was -0.17% (inactive). Under `COc1ccc(CN2[C@@H](CC(=O)O)c3cc(F)ccc3S2(=O)=O)cc1` stands 1.62% (inactive); under `O=C1CN(C(=O)COc2c(Cl)cccc2Cl)c2ccccc2N1`, -1.39% (inactive); under `Cc1cccc(NC(=O)c2cc(S(=O)(=O)N3CCC4(CC3)OCCO4)ccc2F)c1`, -2.46% (inactive).

For the molecule `O=C(CN1C(=O)/C(=C/c2ccccc2F)Sc2ccccc21)NCc1cccnc1`, the activity is -1.22% (inactive).

In the case of `CCc1ccccc1NC(=O)CSc1nnc(-c2cccs2)o1`, the activity was -8.53% (inactive). To `Cc1nonc1OCCn1nnnc1N` belongs 0.14% (inactive); to `O=C(NCc1ccc(Cl)cc1)c1cc2c(nc3sccn32)s1`, 25.1% (active). In the case of `COCc1c(C(=O)N/N=C/C2CC=CCC2)nnn1-c1nonc1N` (stereo not drawn), the activity was -3.01% (inactive). `Cc1ccn2c(=O)nc(SCC(=O)NCc3ccc(F)cc3)nc2c1`: the activity is 10.3% (inactive). Turning to `CCOc1cccc(NC(=O)Cn2nc(-c3ccc4c(c3)OCCO4)ccc2=O)c1`, the activity was 52.4% (active).

In the case of `Cc1ccc(NC(=O)c2cc(C)nn2-c2ccccc2)c(C)c1`, the activity was 2.36% (inactive). In the case of `COc1ccc(O)c(C(=O)c2cnc3c(c2)c(-c2ccc(F)cc2)c(C#N)c(=O)n3C)c1`, the activity was -4.88% (inactive). To `Cc1cccc(OCCC(=O)Nc2cc(S(=O)(=O)N3CCCCC3)ccc2N2CCOCC2)c1` belongs -0.99% (inactive). Regarding `O=C(Nn1c(SCc2ccc([N+](=O)[O-])cc2)nc2ccccc2c1=O)c1ccc(F)cc1`, the activity was 0.27% (inactive).
